CYP2C9 inh = human CYP2C9 inhibition; P11712; inhibition, % at 5 µM; actives 20% (n = 96,000); CYP2C9 Supersomes, luciferin-H conversion, luminescence;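 active = blocking of liver enzyme CYP2C9 beyond about 50% at 5 µM, limit read from the data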
CYP2C19 activ = cytochrome P450 2C19 (human) activation; 96,000 tested, under 10 active; recombinant CYP2C19, luciferin-H EGE luminescence; hits give high values; 0 = fully inhibited enzyme, 1 = untreated enzyme; P33261; AID 1025; activation factor at 5 µM;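 active = activation factor of at least 2 at 5 µM in the primary screen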
Target sequence (P33261 whole entry, looked up): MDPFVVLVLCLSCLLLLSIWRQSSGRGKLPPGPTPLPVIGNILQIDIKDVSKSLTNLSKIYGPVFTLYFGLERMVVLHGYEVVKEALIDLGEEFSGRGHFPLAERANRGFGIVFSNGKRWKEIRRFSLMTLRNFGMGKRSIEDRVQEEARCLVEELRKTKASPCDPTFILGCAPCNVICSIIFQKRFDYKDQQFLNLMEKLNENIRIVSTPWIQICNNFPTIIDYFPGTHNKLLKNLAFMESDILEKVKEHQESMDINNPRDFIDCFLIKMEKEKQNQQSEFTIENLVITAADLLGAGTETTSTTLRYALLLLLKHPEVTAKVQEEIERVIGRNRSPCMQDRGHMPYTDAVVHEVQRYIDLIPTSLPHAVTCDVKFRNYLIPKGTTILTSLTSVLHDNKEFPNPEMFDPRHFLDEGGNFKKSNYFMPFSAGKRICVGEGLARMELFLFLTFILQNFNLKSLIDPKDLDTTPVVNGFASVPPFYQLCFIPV
Cav32 inh = inhibitors of human Cav3.2 T-type calcium channel; O95180; Cav3.2-expressing cells, Fluo-4 calcium fluorescence FDSS; hits give low values; actives 4% (n = 100,000); B-score at 10 µM;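 active = single-dose well whose peak fluorescence ratio is a statistical outlier from its plate by either plate-standardised score or position-corrected B-score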
CYP2C19 inh = human CYP2C19 inhibition | CYP2C19 Supersomes, luciferin-H EGE luminescence, 30 min | inhibition, % at 5 µM | actives 21% (n = 96,000) | AID 778;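 active = CYP2C19 inhibition above a set limit at 5 µM in the primary screen, cut at about 50% in these data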
CYP2C9 activ = CYP2C9 (human) activation; P11712; recombinant CYP2C9, luciferin-H conversion, luminescence; hits give high values; factor 1 = untreated enzyme, 0 = blocked; activation factor at 5 µM; actives 1.4% (n = 96,000);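 active = activation factor of 2 or more for CYP2C9 at a 5 µM dose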
A number is an active result. Rows were chosen to be rich in hits. Some 27% of all compounds tested hit in one or more screens of this group.

For CCC1=C(OC(=O)N(CC)CC)N2C(=O)OC(=NCCc3c[nH]c4ccccc34)[C@]2(Cc2ccccc2)[C@H]2C1=CC[C@H]1C(=O)NC(=O)[C@H]12 the results were Cav32 inh inactive.
`O=C(Nc1ccccc1)N1CCCC(c2nc(-c3ccc(F)cc3)no2)C1` (centres undefined) gave CYP2C9 inh inactive, CYP2C19 activ inactive, Cav32 inh -5.41, CYP2C19 inh inactive and CYP2C9 activ inactive.
COc1ccc(NCc2nnc(SCC(=O)Nc3cccc(C)c3)o2)cc1 was read as CYP2C9 inh 59, CYP2C19 activ inactive, Cav32 inh inactive, CYP2C19 inh 72 and CYP2C9 activ inactive.
`O=C1CCN(C(=O)c2ccccc2)C2CCCCC12` (centres undefined) gave CYP2C9 inh inactive, CYP2C19 activ inactive, Cav32 inh inactive, CYP2C19 inh inactive and CYP2C9 activ inactive.
COc1ccc(N2CCN(CCCNC(=O)CN3CCN(Cc4ccccc4C)C3=O)CC2)cc1 was read as CYP2C9 inh inactive, CYP2C19 activ inactive, Cav32 inh inactive, CYP2C19 inh inactive and CYP2C9 activ inactive.
CCCN1C2=C(C(=O)CC(C)(C)C2)C(c2ccc(F)cc2)C2=C1c1ccccc1C2=O (centres undefined) was read as CYP2C9 inh 74.6, CYP2C19 activ inactive, CYP2C19 inh inactive and CYP2C9 activ inactive.
For CC(C)(C)NC(=O)CN(C(=O)CS(=O)CC(=O)Nc1ccc(F)cc1)c1ccc(F)c(Cl)c1 (centres undefined) the results were CYP2C9 inh 89, CYP2C19 activ inactive, Cav32 inh inactive, CYP2C19 inh inactive and CYP2C9 activ inactive.
For COC(=O)c1ccc(Oc2nc(C(N)=O)cc(-c3ccccc3)n2)cc1 the results were CYP2C9 inh inactive, CYP2C19 activ inactive, Cav32 inh inactive, CYP2C19 inh inactive and CYP2C9 activ inactive.
COc1cccc(C(=O)Nc2ccc(NC(=O)C3CC3)cn2)c1 was read as CYP2C9 inh inactive, CYP2C19 activ inactive, Cav32 inh inactive, CYP2C19 inh inactive and CYP2C9 activ inactive.
For O=S1(=O)CCC(SCc2nc3sccn3c2Br)C1 (centres undefined) the results were CYP2C9 inh inactive, CYP2C19 activ inactive, Cav32 inh inactive, CYP2C19 inh inactive and CYP2C9 activ inactive.
`CCOC(=O)/C=C(\C)Nc1cc(C)nn1-c1ccccc1` gave CYP2C9 inh inactive, CYP2C19 activ inactive, Cav32 inh inactive, CYP2C19 inh inactive and CYP2C9 activ inactive.
Screening Cc1[nH]c2ccccc2c1C(=O)CSc1nc2cc(S(=O)(=O)N3CCCCC3)ccc2o1 returned CYP2C9 inh 90, CYP2C19 activ inactive, Cav32 inh inactive, CYP2C19 inh 60 and CYP2C9 activ inactive.
For CCn1c(SCC(=O)Nc2ccc3c(c2)OCO3)nc2c1c(=O)n(C)c(=O)n2C the results were CYP2C9 inh inactive, CYP2C19 activ inactive, Cav32 inh inactive, CYP2C19 inh inactive and CYP2C9 activ inactive.
COc1ccc(C2CC(c3ccccc3)n3nnnc3N2)cc1 (centres undefined) was read as CYP2C9 inh 87.3, CYP2C19 activ inactive, Cav32 inh inactive, CYP2C19 inh 98.4 and CYP2C9 activ inactive.
CCOc1ccccc1N1CCN(C(=O)c2ccncc2)CC1 was read as CYP2C9 inh 67, CYP2C19 activ inactive, CYP2C19 inh 99 and CYP2C9 activ inactive.
Screening CCN1CCN(C(=O)CCc2ccc(S(=O)(=O)NCCc3ccccc3)cc2)CC1 returned Cav32 inh inactive.
CCOc1ccccc1NC(=O)CC1Nc2cc(C)c(C)cc2NC1=O (centres undefined) was read as CYP2C9 inh inactive, CYP2C19 activ inactive, Cav32 inh inactive, CYP2C19 inh inactive and CYP2C9 activ inactive.
`COc1ccc(C(=O)CSc2nnc(-c3ccccc3)o2)cc1` gave CYP2C9 inh inactive, CYP2C19 activ inactive, Cav32 inh inactive, CYP2C19 inh inactive and CYP2C9 activ inactive.
COc1ccc(S(=O)(=O)Nc2ccc3c(c2)OCO3)cc1C was read as CYP2C9 inh inactive, CYP2C19 activ inactive, Cav32 inh inactive, CYP2C19 inh 99 and CYP2C9 activ inactive.
Nc1nc(N)c2sc3nc4c(cc3c2n1)CCC4 was read as CYP2C9 inh inactive, CYP2C19 activ inactive, Cav32 inh inactive, CYP2C19 inh inactive and CYP2C9 activ inactive.
CCOC(=O)c1cc(-c2ccc(C#N)cc2)nc2c1c(C)nn2CCC#N was read as CYP2C9 inh 52.2, CYP2C19 activ inactive, Cav32 inh inactive, CYP2C19 inh inactive and CYP2C9 activ inactive.
`Cc1cc(N2CCN(C(=O)c3ccco3)CC2)nc(-c2ccccc2)n1` gave CYP2C9 inh 55, CYP2C19 activ inactive, Cav32 inh inactive, CYP2C19 inh 74 and CYP2C9 activ inactive.
`Cc1ccc(C2CC(c3cccc(Br)c3)Nc3nnnn32)cc1` (centres undefined) gave CYP2C9 inh inactive, CYP2C19 activ inactive, Cav32 inh inactive, CYP2C19 inh 51.4 and CYP2C9 activ inactive.
For CC(Oc1ccccc1)C(=O)NC1CC(C)(C)NC(C)(C)C1 (centres undefined) the results were CYP2C9 inh inactive, CYP2C19 activ inactive, Cav32 inh inactive, CYP2C19 inh inactive and CYP2C9 activ inactive.
`CCOC(=O)c1cnn(-c2ncnc3c2oc2ccccc23)c1N` gave CYP2C9 inh inactive, CYP2C19 activ inactive, Cav32 inh inactive, CYP2C19 inh inactive and CYP2C9 activ inactive.
For CC(C)C(=O)NCCc1nc(-c2ccc(Cl)cc2)no1 the results were Cav32 inh inactive.
`O=S(=O)(Cc1ccccc1)N1CCc2ccccc2C1` gave CYP2C9 inh inactive, CYP2C19 activ inactive, Cav32 inh inactive, CYP2C19 inh 97 and CYP2C9 activ 3.7.
`Cc1ccc(S(=O)(=O)N(C)CC(=O)Nc2ccccc2)cc1` gave CYP2C9 inh inactive, CYP2C19 activ inactive, CYP2C19 inh 63 and CYP2C9 activ inactive.
For CCN(CCCNC(=O)CCNC(=O)Cn1ccc2ccccc2c1=O)c1ccccc1 the results were CYP2C9 inh 77, CYP2C19 activ inactive, Cav32 inh inactive, CYP2C19 inh 68 and CYP2C9 activ inactive.
Screening Cc1ccc(NC(=O)CSCC#N)cc1 returned CYP2C9 inh inactive, CYP2C19 activ inactive, Cav32 inh inactive, CYP2C19 inh inactive and CYP2C9 activ inactive.
Screening COc1ccc(-n2c(SC)nnc2-c2c[nH]c3ccccc23)cc1 returned CYP2C9 inh inactive, CYP2C19 activ inactive, Cav32 inh inactive, CYP2C19 inh inactive and CYP2C9 activ inactive.
`O=C(Nc1cccc(C(F)(F)F)c1)c1cccnc1` gave CYP2C9 inh inactive, CYP2C19 activ inactive, Cav32 inh inactive, CYP2C19 inh inactive and CYP2C9 activ inactive.
`CC1CC(C)CN(c2ncc3c(n2)CC(c2ccc(Cl)cc2)CC3=O)C1` (centres undefined) gave CYP2C9 inh 78.2, CYP2C19 activ inactive, Cav32 inh inactive, CYP2C19 inh inactive and CYP2C9 activ inactive.
`Cc1ccc(CNC(=O)C2CC3Cn4c(nc5cc6ccccc6cc54)C3N2C)o1` (centres undefined) gave Cav32 inh inactive.
CN(Cc1ccccc1)Cc1nc2c(c(=O)n(C)c(=O)n2C)n1Cc1ccc(F)cc1 was read as CYP2C9 inh 72, CYP2C19 activ inactive, Cav32 inh -4.3, CYP2C19 inh inactive and CYP2C9 activ inactive.
Screening COc1ccc(-c2cc(C(=O)Nc3c(C)nn(Cc4ccccc4Cl)c3C)no2)cc1OC returned CYP2C9 inh 63, CYP2C19 activ inactive, Cav32 inh inactive, CYP2C19 inh inactive and CYP2C9 activ inactive.
O=C(CSc1ccc2nnc(-c3ccncc3)n2n1)Nc1ccc2c(c1)OCO2 was read as CYP2C9 inh 57.5, CYP2C19 activ inactive, Cav32 inh inactive, CYP2C19 inh inactive and CYP2C9 activ inactive.
